These results are taken from the supplement of paper PMC12808144.

A number with no mark means an inactive call.

The assay concerns Mel-DCC-11-R. Nature of the assay: cell viability relative to DMSO control (fraction of DMSO control); higher = less cytotoxic, active = 0.8 or less. The conditions noted are these: 1 µM; 120 h; vemurafenib co-treatment 8 µM. In a few lines:
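Cells in 40 µl per well went into 384-well plates pre-spotted acoustically with a TargetMol library of 315 approved anti-cancer drugs, each at 1 µM in duplicate, for 120 h. Seeding was 2500/well for NHEM-hTERT immortalized melanocytes and 1500/well for patient-derived Mel-DCC-11 and its resistant subline Mel-DCC-11-R, which was run alone and with 8 µM of its selecting drug. Luminescence was read with ATPlite 1step. Viability was normalised to vehicle-treated controls and averaged over duplicates.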
For the compound `CN(CCOc1ccc(CC2SC(=O)NC2=O)cc1)c1ccccn1.O=C(O)/C=C\C(=O)O` (stereo not drawn) [Rosiglitazone maleate], the cell viability was 1.12. As to `CCc1ccc(CCOc2ccc(CC3SC(=O)NC3=O)cc2)nc1.Cl` (stereo not drawn) [Pioglitazone hydrochloride], the cell viability was 1.18. In the case of `O=c1ccn([C@@H]2O[C@H](CO)[C@@H](O)[C@H]2O)c(=O)[nH]1` [Uridine], the cell viability was 1.09.
